High-throughput results deposited in PubChem by several laboratories.
Only some compounds are listed: those with a hit (about 32% of all), similar ones and a draw of the others.
CYP2C9 act = increases human cytochrome P450 2C9 activity | 96,000 tested, 1.4% active | AID 1024 | P11712 | recombinant CYP2C9, luciferin-H conversion, luminescence; active compounds read high; factor 1 = untreated enzyme, 0 = blocked | activation factor at 5 µM;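 active = activation factor of 2 or more for CYP2C9 at a 5 µM dose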
Target sequence (P11712 whole entry, looked up): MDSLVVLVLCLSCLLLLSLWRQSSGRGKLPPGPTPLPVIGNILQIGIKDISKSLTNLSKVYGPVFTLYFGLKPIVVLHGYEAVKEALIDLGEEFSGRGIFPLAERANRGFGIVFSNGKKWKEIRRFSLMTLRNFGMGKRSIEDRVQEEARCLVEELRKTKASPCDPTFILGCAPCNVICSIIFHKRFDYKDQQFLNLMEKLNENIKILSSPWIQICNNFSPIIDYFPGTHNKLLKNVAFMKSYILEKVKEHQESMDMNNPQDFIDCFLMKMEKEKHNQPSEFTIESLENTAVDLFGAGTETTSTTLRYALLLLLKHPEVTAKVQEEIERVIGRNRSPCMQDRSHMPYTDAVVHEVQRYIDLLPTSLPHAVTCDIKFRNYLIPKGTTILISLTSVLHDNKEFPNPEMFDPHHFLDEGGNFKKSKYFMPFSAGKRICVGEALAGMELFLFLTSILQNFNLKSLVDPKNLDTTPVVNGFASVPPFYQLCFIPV
PostGolgi ctrl = inhibits growth of the yeast control strain | efflux-deficient yeast background strain, growth absorbance A615, 16 h | 98,000 tested, 5% active | AID 738 | inhibition, % at 10 µM
PostGolgi yeast = growth inhibition of a yeast mutant, post-Golgi transport screen. post-Golgi transport phenotypic cell assay. inhibition, % at 10 µM. 98,000 tested, 0.9% active. AID 739;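 also: yeast cells grown in 1536-well plates; yeast grown about 18 h at 30C before absorbance read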
CYP2C9 inh = blocks human cytochrome P450 2C9; AID 777; P11712; CYP2C9 Supersomes, luciferin-H conversion, luminescence; inhibition, % at 5 µM; 96,000 tested, 20% active;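 active = blocking of liver enzyme CYP2C9 beyond about 50% at 5 µM, limit read from the data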
CYP2C19 activ = cytochrome P450 2C19 (human) activation; P33261; recombinant CYP2C19, luciferin-H EGE luminescence; active compounds read high; 0 = fully inhibited enzyme, 1 = untreated enzyme; activation factor at 5 µM; 96,000 tested, under 10 active; AID 1025;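 active = activation factor of at least 2 at 5 µM in the primary screen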
CYP2C19 inh = human CYP2C19 inhibition; P33261; AID 778; inhibition, % at 5 µM; CYP2C19 Supersomes, luciferin-H EGE luminescence, 30 min; 96,000 tested, 21% active;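 active = CYP2C19 inhibition above a set limit at 5 µM in the primary screen, cut at about 50% in these data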
Numbers stand for hits; - = inactive; . = no result shown. Rule as the data show it, unless noted: active = inhibition above about 30%; inactive = the rest.

SMILES | CYP2C9 act | PostGolgi ctrl | PostGolgi yeast | CYP2C9 inh | CYP2C19 activ | CYP2C19 inh
CCOC(=O)c1cnn(CCOC(=O)C2CC2)c1NC(=O)C1CC1 | - | - | - | - | - | -
COc1cccc(OC)c1C(=O)N1CCN(c2c(Cc3ccccc3)c(C)nc3ncnn23)CC1 | - | - | - | - | - | -
O=C(CN1CCCN(S(=O)(=O)c2ccc(Br)s2)CC1)Nc1ccc(Cl)cc1 | - | 65 | - | - | - | 88
COc1ccccc1-n1nnnc1SCc1ccccc1 | - | - | - | - | - | 75
Nn1c(SCc2cn3ccsc3n2)nnc1-c1ccncc1 | - | - | - | - | - | 65
Cc1nn(-c2ccccc2)c(Cl)c1C(=O)OC(C)C(=O)NC(=O)NC1CCCCC1 (stereo unspecified) | - | - | - | 55 | - | -
O=C(c1cccc(Cl)c1)N1CCCC(c2ccc(Cl)cc2)=N1 | - | - | - | - | - | 62
CCOC(=O)c1c(C)c(-c2ccccc2)n(CC(=O)NCCC(C)C)c1C | - | - | - | - | - | -
O=C(CNC(=O)c1ccco1)Nc1ccc(S(=O)(=O)N2CCCC2)cc1 | - | - | - | - | - | -
COc1ccccc1CNC(=O)C1=C(C)C(=O)OC12CCC(C)CC2 (stereo unspecified) | - | - | - | 72.1 | - | 97.9
